Measurements reported in PubChem BioAssay (Tox21).
Results filed as inconclusive are left out. A number with no mark means an inactive call. Active and inactive are the calls of the source. Unless noted, the call rests on the fitted dose curve.

Target: Nuclear receptor subfamily 1 group I member 2 (Homo sapiens) (UniProt O75469)
Experiment: CYP3A4 induction through human pregnane X receptor (PXR) by small molecules, qHTS assay (AID 1346984; active means well fitted curve in the direction sought with a large enough effect in the repeat runs; an effect the other way counts as inactive or inconclusive; further: nearly all actives have a fitted effect of over 40% in size)
Conditions: DPX-2 HepG2 PXR, CYP3A4-luciferin luminescence, 24 h; series mostly up to 46.1 µM; activation: at the top concentration
How it was run: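 After 24 h at 37C with compound, DPX-2 cells (HepG2, co-transfected PXR response element and CYP3A4 promoter-luciferase) got 3uM final P450-Glo Luciferin-IPA for 3 h; One-Glo luminescence followed.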
On the % scale 0 is the no-effect control and ±100 the full control effect.

SMILES | activation [%]
Clc1ccc(C2(Cn3cncn3)OCCO2)c(Cl)c1 | 5.2
CCN(CC)C(=S)S | -16.1
CC(C)C(Br)C(=O)NC(N)=O (configuration not stated) | -3

Target: Nuclear receptor subfamily 1 group I member 2 (Homo sapiens) (UniProt O75469)
Experiment: Human pregnane X receptor (PXR) activation by small molecules, qHTS assay (AID 1346985; active means well fitted curve in the direction sought with a large enough effect in the repeat runs; an effect the other way counts as inactive or inconclusive; further: nearly all actives have a fitted effect of over 40% in size)
Conditions: DPX-2 HepG2 CYP3A4-luciferase, 24 h; series mostly up to 38.3 µM; activation: at the top concentration
How it was run: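 DPX-2 cells (HepG2 co-transfected with a PXR response element and a CYP3A4-promoter luciferase construct) were seeded at 2,000 per well, rested 5 hr at 37C, then exposed to DMSO-dissolved compounds for 24 hr. Activation was read as luciferase luminescence.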

SMILES | activation [%]
Clc1ccc(C2(Cn3cncn3)OCCO2)c(Cl)c1 | -1.46
CCN(CC)C(=S)S | -5.04
CC(C)C(Br)C(=O)NC(N)=O (configuration not stated) | -1.71

Target: Acetylcholinesterase (Homo sapiens) (UniProt P22303)
Experiment: Acetylcholinesterase (AChE) small molecule antagonists: colormetric cell-based qHTS assay (AID 1347395); further: nearly all actives have a fitted effect of over 30% in size; further: potency means the concentration at half of the fitted maximal effect
Conditions: SH-SY5Y cells AChE activity, colorimetric (Ellman); series mostly up to 115 µM; activity, negative = inhibition: at the top concentration
How it was run: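 Neuroblastoma line SH-SY5Y supplied the enzyme; cells were preincubated with compound for 30 min at 37 C and 5% CO2. Acetylthiocholine with DTNB was then added for 90 min at 37 C, and thiocholine was measured by colour.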

Acetylcholinesterase (Homo sapiens), sequence (P22303 whole entry, looked up): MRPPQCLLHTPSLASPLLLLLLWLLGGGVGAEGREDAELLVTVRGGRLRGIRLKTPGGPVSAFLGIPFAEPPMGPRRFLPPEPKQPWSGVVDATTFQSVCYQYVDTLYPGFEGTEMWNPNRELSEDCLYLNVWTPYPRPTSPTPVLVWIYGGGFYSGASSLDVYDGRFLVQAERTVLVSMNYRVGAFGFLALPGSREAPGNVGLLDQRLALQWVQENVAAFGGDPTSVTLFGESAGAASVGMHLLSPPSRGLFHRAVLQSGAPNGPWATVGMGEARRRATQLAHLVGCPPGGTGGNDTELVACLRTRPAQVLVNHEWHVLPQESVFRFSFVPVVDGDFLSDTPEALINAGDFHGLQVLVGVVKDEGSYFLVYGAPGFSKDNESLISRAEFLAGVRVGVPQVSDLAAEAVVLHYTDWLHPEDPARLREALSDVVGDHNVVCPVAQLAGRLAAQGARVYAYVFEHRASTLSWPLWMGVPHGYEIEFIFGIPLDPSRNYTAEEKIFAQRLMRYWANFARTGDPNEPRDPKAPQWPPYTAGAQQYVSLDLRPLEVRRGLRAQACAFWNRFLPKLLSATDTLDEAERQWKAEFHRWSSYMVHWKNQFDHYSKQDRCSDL

SMILES | activity, negative = inhibition | Potency
CC(C)Br | 0.874% | –
CN(C)c1ccc(N)cc1 | – | 12.3 µM (active)
N#Cc1c[nH]cc1-c1cccc2c1OC(F)(F)O2 | -0.0257% | –
Nc1cc(Cl)ccc1Cl | 1.27% | –
Nc1c(Cl)c(Cl)c(Cl)c(Cl)c1Cl | -1.41% | –
CSC1=N[C@@](C)(c2ccccc2)C(=O)N1Nc1ccccc1 | -0.651% | –
FC(F)C(F)(F)OCC(Cn1cncn1)c1ccc(Cl)cc1Cl (configuration not stated) | -3.26% | –
c1ccc(Nc2ccc(Nc3ccccc3)cc2)cc1 | 2.42% | –
c1csc(-c2ccc(-c3cccs3)s2)c1 | 3.91% | –
CC[C@H](C)[C@H]1O[C@]2(C=C[C@@H]1C)C[C@@H]1C[C@@H](C/C=C(\C)[C@@H](O[C@H]3C[C@H](OC)[C@@H](O[C@H]4C[C@H](OC)[C@@H](NC)[C@H](C)O4)[C@H](C)O3)[C@@H](C)/C=C/C=C3\CO[C@@H]4[C@H](O)C(C)=C[C@@H](C(=O)O1)[C@]34O)O2 | -1.12% | –
CC1CCCC1 | 0.902% | –
CCC(OC(C)=O)C(CC(C)NC)(c1ccccc1)c1ccccc1 (configuration not stated) | 0.698% | –
Nc1ccc(N=Nc2ccccc2)cc1 | 16.1% | –
Cc1nn(-c2cc(NS(C)(=O)=O)c(Cl)cc2Cl)c(=O)n1C(F)F | -0.745% | –
CSC(C)(C)/C=N/O | 1.89% | –
O.O.O.O=C([O-])[C@H]([O-])[C@@H]([O-])C(=O)[O-].O=C([O-])[C@H]([O-])[C@@H]([O-])C(=O)[O-].[K+].[K+].[Sb+3].[Sb+3] | -0.381% | –

SMILES | activity, negative = inhibition | Potency
O=c1c2ccccc2c(=O)c2c1cc(Cl)c1[nH]c3c([nH]c12)c(Cl)cc1c(=O)c2ccccc2c(=O)c13 | 1.28% | –
CN(C)CCc1c[nH]c2ccccc12 | -0.82% | –
CCN(CC)C(=S)S | – | inactive
O=[N+]([O-])c1ccc(Cl)c(Cl)c1Cl | -6.35% | –
CNN | 1.48% | –
[O]=[Cr][O][Cr]=[O] | 0.6% | –
O=[N+]([O-])c1cccc2cccc([N+](=O)[O-])c12 | – | 20.1 µM (active)
CCN(CC)CCc1c[nH]c2ccccc12 | 3.37% | –
O=NN(CCO)CCO | 5.27% | –
CCOP(=S)(NC(C)C)Oc1ccccc1C(=O)OC(C)C (configuration not stated) | -3.22% | –
COc1ccc2c(c1OC)C(=O)O[C@@H]2[C@H]1c2cc3c(cc2CCN1C)OCO3 | -0.409% | –
CCC[CH2][Sn]([CH2]CCC)([CH2]CCC)[CH2]CCC | 0.856% | –
O=[N+]([O-])C(Br)Br | 2.63% | –
CO/N=C(/C1=NOCCO1)c1ccccc1Oc1ncnc(Oc2ccccc2Cl)c1F | 2.11% | –
CC(C)C(Br)C(=O)NC(N)=O (configuration not stated) | 2.34% [at 52.9 µM] | –
